Assay results as given in PubChem BioAssay AID504339 (National Center for Advancing Translational Sciences (NCATS), 2011).
Out of some 390,000 compounds screened, about 17,000 (4.4%) were called active. Roughly 8% stayed inconclusive and do not appear here. The full list was thinned out, with actives kept by preference. A number with no mark means an inactive call. Calls come from the whole dose curve; as a rule, active = well fitted inhibition curve with a large enough effect; inconclusive = small, poorly fitted or top-dose-only effect; inactive = no such curve, though single readings can be large or run the other way.

Each compound was assayed against Lysine-specific demethylase 4A (Homo sapiens) (UniProt O75164) (assay: qHTS Assay for Inhibitors of JMJD2A-Tudor Domain). Details: AlphaScreen JMJD2A-Tudor / H3K4me3 peptide binding; series mostly up to 114 µM; activity change, negative = inhibition: at the top concentration.
Lysine-specific demethylase 4A (Homo sapiens), sequence (O75164 whole entry, looked up, the tested form may be a part): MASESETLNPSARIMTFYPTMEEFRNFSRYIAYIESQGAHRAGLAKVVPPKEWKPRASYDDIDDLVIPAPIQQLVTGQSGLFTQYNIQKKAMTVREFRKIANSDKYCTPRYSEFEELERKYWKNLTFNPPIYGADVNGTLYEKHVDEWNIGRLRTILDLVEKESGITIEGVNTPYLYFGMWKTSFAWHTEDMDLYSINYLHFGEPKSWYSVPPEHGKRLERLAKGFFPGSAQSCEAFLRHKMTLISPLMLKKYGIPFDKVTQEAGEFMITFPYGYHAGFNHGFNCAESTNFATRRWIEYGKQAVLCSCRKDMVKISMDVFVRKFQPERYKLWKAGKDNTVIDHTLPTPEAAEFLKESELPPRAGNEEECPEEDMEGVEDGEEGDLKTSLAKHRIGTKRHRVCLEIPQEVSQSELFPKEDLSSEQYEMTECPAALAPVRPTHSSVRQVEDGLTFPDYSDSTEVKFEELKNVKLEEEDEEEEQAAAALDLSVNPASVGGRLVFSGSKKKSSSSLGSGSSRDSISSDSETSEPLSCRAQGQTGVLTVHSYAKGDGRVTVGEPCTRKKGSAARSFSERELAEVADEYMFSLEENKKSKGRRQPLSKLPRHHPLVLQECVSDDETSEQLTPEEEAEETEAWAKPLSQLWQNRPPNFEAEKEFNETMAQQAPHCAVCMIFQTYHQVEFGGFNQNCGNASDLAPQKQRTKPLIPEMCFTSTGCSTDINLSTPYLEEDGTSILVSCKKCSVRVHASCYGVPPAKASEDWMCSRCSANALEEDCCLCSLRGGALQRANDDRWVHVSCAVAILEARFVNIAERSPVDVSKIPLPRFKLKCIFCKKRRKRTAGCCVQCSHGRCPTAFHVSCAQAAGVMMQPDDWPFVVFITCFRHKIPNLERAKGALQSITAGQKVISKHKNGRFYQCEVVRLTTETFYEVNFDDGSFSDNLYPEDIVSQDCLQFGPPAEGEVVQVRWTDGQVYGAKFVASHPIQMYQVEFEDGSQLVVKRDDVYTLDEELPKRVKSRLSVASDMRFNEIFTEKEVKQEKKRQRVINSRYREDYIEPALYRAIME
Excerpt: JMJD2A is a jumonji-domain-containing lysine demethylase that uses Fe(II) together with 2-OG to effect oxidative demethylation of histones. Methylation is one of many […] modification that affect epigenetic transcription. […] It is proposed that the functions of JmjD2A binding to the histones, is to maintain marks after they are installed and to spread the modifications by […], establishing a self-propagating cycle for rapid methylation over a large area of chromatin. […] Thus, small molecule targeting of the JMJD2A-tudor domain interaction with its target methylhistone mark is expected to enable sophisticated experiments probing the fine regulatory pathways leading to selective demethylation of a given methyllysine locus based on the methylation state of adjacent histone marks. A quantitative high throughput AlphaScreen has been developed to identify small molecule inhibitors based on a protocol published by NCGC and SGC [4].
Although AlphaScreen has significant advantages with its utility in a variety of epigenetic target assays, the primary screening data provided in this deposition should be used with caution due to the prevalence of screening artifacts. The top compound concentration tested was high (>100uM) in this assay, which increases number of actives and potential artifacts. An AlphaScreen counterscreen is highly recommended to be run against any putative actives to eliminate non-specific artifacts. Alternatively, one can use other AlphaScreen assays in PubChem to filter out promiscuous hits.
[1] Lee, J. et al. Distinct binding modes specify the recognition of methylated histone H3K4 and H4K20 by JMJD2A-tudor. Nat Struct Mol Biol. 15(1); 109-11. 2008. PMID: 18084306
[2] Yasgar, et al. Compound Management for Quantitative High-Throughput Screening. JALA. 2008 Apr;13(2):79-89. PMID: 18496600
[3] Inglese, et al. Quantitative high-throughput screening: a titration-based approach that efficiently identifies biological activities in large chemical libraries. Proc Natl Acad Sci. 1;103(31):11473-8. 2006. PMID: 16864780
[4] Quinn et al. A homogeneous method for investigation of methyl-dependent protein-protein interactions in epigenetics. Nucleic Acids Res., 38(2):e11. 2010. PMID: […]
[5] Baell,Holloway. New substructure filters for removal of pan assay interference compounds (PAINS) from screening libraries and for their exclusion in bioassays. J Med Chem. 53(7):2719-40. 2010. PMID: 20131845
NIH Molecular Libraries Probe Production Network [MLPCN]
NIH Chemical Genomics Center [NCGC]
Structural Genomics Consortium (SGC)
To each well of a 1,536w plate, 2ul of JMJD2A-Tudor (final 100nM) and 1ul biotinylated histone peptide methylated at Lys4 [b-H3(1-18)K4me3] (final 50nM) were added in 1x PBS buffer, pH 7.4, containing 0.01% Tween-20, using a nanoliter dispenser. Formation of a protein-peptide complex proceeded at room temperature for 30 min. A Kalypsys pin-tool transferred 23nl of library compound solution in DMSO to each well. Following a 30 min incubation of the protein-peptide complex with compounds at room temperature, a mixture of 40 µg/mL each streptavidin-coated donor and nickel chelate acceptor AlphaScreen beads (final 10 µg/mL) was added in a 1ul dispense for a final volume of 4ul, followed by a brief centrifugation (1000 rpm, 1 min). Plates were incubated protected from the light for 20 min at room temperature. Microplates were then read on an EnVision multilabel plate reader using the 1,536 plate HTS AlphaScreen aperture (excitation time 80 ms, measurement time 240 ms).
% is set by controls: 0 for no effect and ±100 for the full control effect; potency is the fitted concentration of half-maximal effect.
Note: nearly all actives have a fitted effect of over 50% in size.

| SMILES | Potency | activity change, negative = inhibition |
| --- | --- | --- |
| CCOc1ccc(N2C(=O)CN(c3cccc4ccccc34)C2=S)cc1 |  | 1.34% |
| c1cnc(N2CCN(c3ccc4ccccc4n3)CC2)nc1 |  | 9.09% |
| Cc1cccc(NC(=O)Cn2cc(S(=O)(=O)Cc3ccccc3Cl)c3ccccc32)c1 |  | -14.9% |
| COc1ccc(CNC(=O)c2cc3c(=O)[nH]c4ccc(C)cc4c3s2)c(OC)c1 |  | -7.27% |
| COc1ccc(CCC(=O)NCCc2csc(-c3ccc(Cl)cc3)n2)cc1 |  | -11.2% |
| COc1cccc(-n2c(=S)sc3c(=O)n(-c4ccccc4OC)c(SCC4OCCO4)nc32)c1 |  | -30.1% |
| CCOc1ccccc1NC(=O)Cn1c(=O)n(Cc2ccccc2)c(=O)c2c(C)c(C(=O)N(C)C)sc21 |  | -12.3% |
| COc1ccc(C(=O)N(Cc2ccccc2)Cc2ccc(OC)c(COc3ccc(NC(C)=O)cc3)c2)c(O)c1 |  | -29.9% |
| COc1ccccc1CN1CCN(C(c2ccccc2)c2ccccc2)CC1 | 50.1 µM (active) |  |
| Cc1cccc(N2CCN(c3ccc(C(=O)O)cc3NC(=O)c3ccccc3F)CC2C)c1 (stereo unspecified) | 56.2 µM (active) |  |
| COc1ccc(S(=O)(=O)NCC(c2ccc(C)cc2)N2CCN(C)CC2)cc1OC (stereo unspecified) |  | -5.52% |
| Cc1cccc(N2CCN(c3ccc(NC(=O)/C=C\C(=O)O)cc3)CC2)c1 |  | -14.3% [at 11.4 µM] |
| CCOc1cc(CO)ccc1OCC(=O)N1CCCCC1 |  | -14% |
| COc1cc(C2C(C(=O)c3ccc(C)o3)=C(O)C(=O)N2CCc2ccccc2)ccc1O (stereo unspecified) | 17.8 µM (active) |  |
| CCN(C(=O)COC(=O)Cc1c(F)cccc1Cl)c1c(N)n(Cc2ccccc2)c(=O)[nH]c1=O |  | -19% |
| CC1CCCN(Cc2c(O)ccc3c(=O)c(Oc4ccc(C(C)(C)C)cc4)c(C(F)(F)F)oc23)C1 (stereo unspecified) |  | -1.38% |
| Cc1ccc(C(=O)Nc2ccc(OCc3cc(=O)n4c5c(sc4n3)CCCC5)cc2)cc1 |  | 6.29% |
| Cc1ccc(NC(=O)C(Cc2ccccc2)NS(=O)(=O)c2ccc3c(c2)oc(=O)n3C)cc1C (stereo unspecified) |  | -19.5% |
| CCN1C(=O)c2ccccc2Sc2ccc(NC(=O)Cc3ccc(OC)cc3)cc21 |  | -25.2% |
| O=C(Nc1cc(Cl)cc(Cl)c1)c1ccc2c(c1)N(Cc1cccc(Cl)c1)C(=O)c1ccccc1S2=O (stereo unspecified) |  | -1.28% |
| Cc1cc(C)nc(N/N=C/c2c(CO)cnc(C)c2O)n1 | 89.1 µM (active) |  |
| COc1cccc(C(=O)NC2=NC(c3ccc(N(C)C)cc3)CC(=O)N2)c1 (stereo unspecified) |  | -21.2% |
| COc1ccc(N2C(=O)CC(Sc3n[nH]c(-c4ccc(C)cc4)n3)C2=O)cc1 (stereo unspecified) | 2 µM (active) |  |
| COc1ccc(CCNC(=O)CCCn2c(=O)c3ccccc3n(Cc3ccc(F)cc3Cl)c2=O)cc1OC |  | 1.02% |
| CC(C)(C)NS(=O)(=O)c1ccc(NC(=O)NC2CCCCC2)cc1 |  | -9.35% |
| COC(=O)c1cnc(Nc2cc(C)ccc2OC)c2ccccc12 |  | 61.9% |

| SMILES | Potency | activity change, negative = inhibition |
| --- | --- | --- |
| CCc1ccc(NS(=O)(=O)c2ccc3[nH]cc(C(=O)NCCc4cccc(C)c4)c(=O)c3c2)cc1 |  | -5.77% |
| CC(=O)c1c(C)n(-c2ccc(N(C)C)cc2)c2ccc(OCC(N)=O)cc12 | 79.4 µM (active) |  |
| Cc1ccc2[nH]c(C)c(CCNC(=O)NC3CCCCC3)c2c1 |  | -4.56% |
| CCN(CC)S(=O)(=O)c1ccc(NC(=O)c2cccnc2Cl)c(NC(=O)c2cccnc2Cl)c1 | 31.6 µM (active) |  |
| CCOC(=O)c1nnn(CC(=O)NC(=O)Nc2ccccc2F)c1C(=O)OCC |  | -9.21% |
| S=c1[nH]nc(-c2ccncc2)n1/N=C/c1ccccc1Cl | 3.16 µM (active) |  |
| Cc1cc(C)n2nc(SCC(N)=O)nc2n1 |  | -32.6% |
| Cc1ccc(C)c(S(=O)(=O)N2CCN(C(=O)Nc3ccccc3)CC2)c1 |  | -24% |
| CCOc1ccc(C2CC(=O)c3c([nH]c(C(=O)OCc4ccccc4)c3C)C2)cc1 (stereo unspecified) |  | -34.6% |
| O=C(Nc1nnc(-c2ccco2)o1)c1ccc(S(=O)(=O)N2CCOCC2)cc1 | 79.4 µM (active) |  |
| CCCC12CN3CC(C)(CN(C1)C3c1ccccc1Cl)C2=O (stereo unspecified) |  | 2.75% |
| O=C(CNC(=O)c1ccc(Cl)c(C(F)(F)F)c1)OC(C(=O)Nc1cc(C(F)(F)F)ccc1Cl)c1ccccc1 (stereo unspecified) |  | -21.2% |
| CCC(C)[C@@H](C(=O)N1CCNCC1)n1cc(CCCCN)nn1 (stereo partly specified) |  | -14.4% |
| COc1ccccc1CNC(=O)c1ccc(-n2c(C)cc3c2CCCC3)cc1 |  | -28.7% |
| COC(=O)c1ccccc1NC(=O)c1ccc(C#N)cc1 |  | -6.85% |
| CC1=C(C(=O)OCc2ccc(C)cc2)C(c2ccccc2Cl)CC(=O)N1 (stereo unspecified) |  | -19.2% |
| COc1ccc(OC)c(NC(=O)CCN2CCC(C)CC2)c1 |  | -24.4% |
| CCc1ccccc1NS(=O)(=O)c1ccc2nc(-c3ccccc3)[nH]c2c1 |  | -10.6% |
| O=C(Nc1ccc(CN2CCOCC2)cc1)c1cc(Cl)ccc1Cl |  | 8.97% |
| CCN(CC)c1nn2c(=O)c(C(=O)NCCc3ccccc3)cnc2s1 |  | -12% |
| OC[C@@H]1O[C@H](n2cnc3c(SCc4ccccc4)ncnc32)[C@H](O)[C@H]1O |  | -6.38% |
| CCOc1ccc(CNC(=O)c2cc(-c3ccc(Cl)s3)nc3ccccc23)cc1 |  | -6.83% |
| COCCCNC(=O)c1ccc2c(c1)ncn2-c1ccccc1OC |  | 14.4% |
| CC(=O)OC(COc1ccc(F)cc1)Cn1cnc2ccccc21 (stereo unspecified) | 79.4 µM (active) |  |
| COCCCNC(NC(=O)c1ccc(C)cc1)C(Cl)(Cl)Cl (stereo unspecified) |  | 0% |
